Bioassay records deposited in PubChem BioAssay by several laboratories.
Wnt act – Wnt/beta-catenin pathway activators, primary screen, cell-based, plate reader, single point | AID 743398, 2014 | activation, % at 9.35 µM | actives 1.2% (n = 300,000) | Wnt/beta-catenin reporter cell assay, activator; in the data active = activation above about 30%, passing the limit was not always enough; inconclusive = no clear call, values can overlap the other calls;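 also: 0% = neutral control wells and 100% = positive control wells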
MITF TRPM1 HTS – activators of MITF-driven TRPM1 promoter reporter, primary screen, cell-based, SK-MEL-5, luciferase, single point; actives 0.75% (n = 300,000); activation, % at 12.5 µM; AID 588334, 2011; SK-MEL-5 TRPM1-promoter luciferase, 24 h; % of positive control, neutral wells = 0;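 active = mean activation of at least 80% with every replicate also reaching 80%; inconclusive = mean reaches 80% but some replicate falls short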;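 also: 0% = neutral control wells and 100% = parthenolide positive control wells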
esBAF inh – Bmi1 luciferase reporter increase in mESCs, primary screen, esBAF inhibitor project, mouse ES cells, Bmi1 luciferase knock-in, single point | 24 h; 100% = twice the neutral-well signal | reporter increase, % at 12.5 µM | AID 602393, 2012 | actives 2% (n = 350,000); in the data active = activation above about 40%; inconclusive = no clear call, values can overlap the other calls;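 also: 0% = median of the plate's neutral control wells and 100% = double that signal; a rise in the Bmi1 reporter signal indicates esBAF inhibition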
FXN GAA850 act – FXN promoter activators, primary screen, cell-based, luciferase luminescence, HEK293 lucGAA850. activation, % at 6 µM. HEK293 lucGAA850 FXN promoter luciferase reporter, 24 h; percent of 10 µM SAHA response. actives 0.56% (n = 360,000);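 active = activation above the average of all compounds screened plus 3 SD, cutoff fixed separately per campaign, cut at about 7.5% in these data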;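 also: 0% = DMSO wells and 100% = 10 µM SAHA wells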
Active calls of the source: *; ? = inconclusive; · = no result shown. Hits are enriched below; roughly 2.8% of the tested compounds scored in any of these assays.

SMILES | Wnt act | MITF TRPM1 HTS | esBAF inh | FXN GAA850 act
O=C1NC(c2ccccn2)Nc2sc3c(c21)CCC3 (centres undefined) | · | ? | 66* | 4
Cc1noc(C)c1S(=O)(=O)Nc1cccc2c1O[C@H](CN(C)C(=O)NC1CCCCC1)[C@H](C)CN([C@H](C)CO)C2=O | · | · | -3 | ·
Cc1ccsc1C(=O)OCC(=O)NC1CCCCC1 | 12 | · | 63* | 2
CN(C)CC(=O)N1[C@@H](C#N)[C@@H](c2ccc(-c3ccccc3F)cc2)[C@@H]1CO | · | · | -2 | ·
Fc1ccc(-c2ccc3nccn3c2)cc1Cl | -1 | · | 9 | -1
COc1ccc(NC(=O)c2ccc3c(c2)N(C)CCS3)cc1 | 53* | · | 85* | 2
CCOC(=O)C1CCN(C(=O)c2ccc(N(C)S(C)(=O)=O)cc2)CC1 | · | 3 | 7 | 0
CSc1nc(N)nc(SCC(=O)c2ccc(C)cc2)c1C#N | · | 54 | 61* | 4
COc1ccc(OCc2cc(C(=O)N3CCCC(CO)C3)no2)c2ccccc12 (centres undefined) | 33* | 22 | · | 5
CC(C)c1nnc(NC(=O)c2cc3ccccc3o2)s1 | 27 | 108* | 23 | 3
CN1CCN(C(=O)C[C@@H]2C[C@@H]3c4cc(NC(=O)CC5CC5)ccc4O[C@@H]3[C@@H](CO)O2)CC1 | · | · | 0 | ·
Cc1ccc(-c2csc(NC(=O)c3cccc(S(=O)(=O)N4CCN(C)CC4)c3)n2)cc1 | -8 | -23 | 17 | -1
C=CCOC(=O)/C(=C\c1ccccc1)NC(=O)c1ccc(C)cc1 | 19 | 55 | · | 4
Cc1ccc2[nH]c3ccccc3c(=O)c2c1 | 5 | 27 | 26 | 2
C[C@H](CO)N1C[C@H](C)[C@H](CN(C)Cc2ccc(C(=O)O)cc2)Oc2ncc(C3=CCCC3)cc2C1=O | · | · | -8 | ·
O=C(COC(=O)c1ccc(O)cc1O)Nc1ccc2ccccc2c1 | 3 | 14 | 25 | -2
Clc1cccc(-c2ccc3ncnc(NCc4cccs4)c3c2)c1 | 35* | -9 | -6 | 2
CC(=O)Nc1ccc(-c2cc3ccccc3o2)cc1 | 56* | · | 27 | 5
Cc1cccc(C)c1NC(=O)N1CCN(c2nc3ccccc3s2)CC1 | 2 | -8 | 48* | -1
CSc1ncccc1C(=O)OCC(=O)c1ccc(C)s1 | 16 | 10 | 58* | 1
Cn1c(SCc2c(Cl)cccc2Cl)nnc1-c1cccs1 | · | 36 | 48* | 1
Cn1c2ccccc2c(=O)c2cc(C#Cc3cccc(N)c3)ccc21 | · | 76 | 32 | 0
C[C@H](CO)N1C[C@H](C)[C@H](CN(C)S(=O)(=O)c2cccs2)OCCCC[C@H](C)Oc2ccc(NC(=O)Nc3ccccc3)cc2C1=O | · | · | -2 | ·
COc1ccc(CC(N)c2csc(NC(=O)c3cc(C(C)(C)C)oc3C)n2)cc1 (centres undefined) | -3 | · | 53* | 1
CCCN(Cc1ccc(C)cc1)C(=O)c1ccc(CNS(=O)(=O)c2ccc(C(C)=O)cc2)cc1 | 2 | ? | 62* | 4
SMILES | Wnt act | MITF TRPM1 HTS | esBAF inh | FXN GAA850 act
Cc1ccc(-c2cc(-c3ccc(F)cc3)n[nH]2)c(O)c1 | 16 | 25 | 35 | 8
O=c1[nH]c2ccccc2cc1-c1nnn(-c2ccc(F)cc2)n1 | ? | 76 | 79* | 3
O=C(Nc1ccc(-c2nc3cccnc3s2)cc1)c1ccc(Br)o1 | 39* | · | 32 | 3
COc1ccc(-c2csc(/N=C/N(C)C)n2)cc1OC | 23 | 45 | · | 6
CC(=O)n1c2ccccc2c2nc3ccccc3nc21 | · | 23 | 72* | 2
Cc1ccc(OC(=O)N(C)C[C@@H]2OCc3ccccc3-c3ccccc3C(=O)N([C@H](C)CO)C[C@@H]2C)cc1 | · | · | 7 | ·
COC(=O)CCN(C(=O)c1ccc(Cl)c([N+](=O)[O-])c1)c1ccccn1 | 33* | -20 | · | 0
COCCn1c(C)cc(C(=O)CN2C(=O)NC3(CCCCCC3)C2=O)c1C | ? | 69 | ? | 2
Oc1ccc(/C=C/c2cc(O)cc(O)c2)cc1 | 0 | 104* | -3 | 2
O=C(NCc1nc2ccccc2[nH]1)C1CCCCC1 | 0 | -1 | · | -1
Oc1ccccc1-c1cc(-c2ccccc2)n[nH]1 | 53* | 52 | 18 | 5
CN1CCCC1CCNc1ccc2c(=O)c3ccccc3oc2c1 (centres undefined) | 19 | 89* | 32 | 6
Cn1cnc2c1c(=O)n(Cc1ccccc1)c(=O)n2C | 32* | · | 1 | 2
CC1CC(C)CN(C(=O)c2ccc(-c3ccc([N+](=O)[O-])cc3)o2)C1 (centres undefined) | 7 | 73 | 37 | 7
COc1cccc(NC(=O)N2C[C@@H](O)COC[C@H]3O[C@@H](CC(=O)NC4CCC4)CC[C@@H]32)c1 | · | · | 5 | ·
Cc1cc(C(=O)Nc2cccc3ccccc23)oc1C | 4 | · | 31 | 1
C[C@H](NC(=O)C[C@@H]1C[C@H]2c3cc(NC(=O)C4CCC4)ccc3O[C@H]2[C@H](CO)O1)c1ccccc1 | · | · | 1 | ·
O=C(c1ccc(-c2ccccc2Cl)s1)N1CCOCC1 | 10 | 92* | · | 4
CO[C@H]1CN(C)C(=O)c2cc(NC(=O)C3CCCC3)ccc2OC[C@H](C)N(C(=O)CC2CC2)C[C@H]1C | · | · | -3 | ·
C=CCNC(=O)c1ccc2c3n(nc2c1)-c1ccc(Cl)cc1CO3 | 44* | 90* | 53* | 2
COc1cc(C)ccc1OCCOc1ccccc1Cl | · | 90* | 77* | 4
O=C(N/N=C/c1ccc([N+](=O)[O-])cc1)c1cccs1 | 38* | · | · | 3
Cc1nc(SCCc2ccccc2)[nH]c(=O)c1C | · | -11 | 50* | 3
CN1C(=O)[C@@](O)(CC(=O)c2ccccc2)c2cc(Br)ccc21 | -1 | · | · | ·
CCS/C(N)=N/N=C/c1cc(C)ccc1O | · | 58 | · | 3
SMILES | Wnt act | MITF TRPM1 HTS | esBAF inh | FXN GAA850 act
c1ccc(SCc2nc3ccccc3[nH]2)cc1 | · | 64 | · | 1
COc1cc2c(cc1NCc1ccccn1)oc1ccccc12 | 24 | 24 | 45* | 4
O=C(Nc1ccc(Cl)cc1)Nc1ccc(Br)cn1 | 2 | 94* | ? | 1
COc1ccccc1-c1ccc([C@H]2[C@@H](CO)N3CCCCN(Cc4ccncc4)C[C@@H]23)cc1 | · | · | -59 | ·
Cc1nnc(SCc2cccc(CSc3nnc(C)s3)c2)s1 | -2 | 50 | ? | 2
CCOc1ccccc1NC(=O)CN1C(=O)C(C)SC(C)C1=O (centres undefined) | 39* | -10 | · | 0
Cn1cccc1/C=N/NC(=O)c1sc2ccccc2c1Cl | 11 | 45 | 62* | 1
O=C(Nc1cccc(Cl)c1Cl)c1csc([C@@H]2O[C@H](CO)[C@@H](O)[C@H]2O)n1 | 19 | · | 50* | 2
CO[C@@H]1CN(C)C(=O)c2cc(NC(=O)c3ccccc3F)ccc2OC[C@H](C)N(CC2CCOCC2)C[C@@H]1C | · | · | 5 | ·
COCCN1CCN(C(=O)c2cc(COc3ccc(Cl)cc3OC)on2)CC1 | 36* | 79 | ? | 7
COc1ccc(NC(=O)NC2CCCCCCC2)cc1 | 6 | 59 | 53* | 6
COc1ccc(-c2csc(Nc3ncccc3C)n2)cc1OC | 3 | 79 | 87* | 4
